# Where “and” joins values, the source holds several entries; their conditions need not be identical. Equal entries are not always repeated. Results filed as inconclusive are left out. Entries that show only a call come without a potency. A structure can be active in one record and inactive in another. Calls of active or inactive are those of the source. Unless noted, calls come from the whole dose curve; as a rule, active = well fitted curve in the direction sought with a large enough effect in the repeat runs; inconclusive = weak or mixed curves; inactive = no such curve, though single readings can be large; an effect the other way counts as inactive or inconclusive.
# Experiments:
# [1] = A CellTox Green Cytotoxicity Assay to monitor cytotoxicity in HepG2 cells - 8 hour (AID 1224890); note: nearly all actives have a fitted effect of over 45% in size; note: potency is the fitted concentration of half-maximal effect
# Method in brief: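 HepG2 cells, 600/well, preincubated 5 h with CellTox Green dye, then exposed to Tox21 compounds in DMSO at 37 C for up to 40 h. Dead-cell DNA fluorescence read at the indicated time point.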
# [2] = target: Estrogen receptor (Homo sapiens) (UniProt P03372); experiment: qHTS assay to identify small molecule antagonists of the estrogen receptor alpha (ER-alpha) signaling pathway using the BG1 cell line in the presence of 0.1 nM 17-beta-estradiol (AID 1259244); note: nearly all actives have a fitted effect of over 50% in size; note: potency is the fitted concentration of half-maximal effect
# Method in brief: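 VM7Luc4E2 cells (endogenous full-length ER-alpha, 4×ERE-luciferase), kept 5 days in phenol red-free, charcoal-stripped FBS medium; 4,000 cells/well. Compounds added with 0.1 nM (final) 17beta-estradiol, 22 hr at 37C; luminescence read with ONE-Glo after 30 min.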
# [3] = qHTS assay to identify small molecule HDAC inhibitors (AID 1259364); note: nearly all actives have a fitted effect of over 45% in size; note: potency is the fitted concentration of half-maximal effect
# Method in brief: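 Wild-type HCT-116 cells, plated overnight at 37 C, exposed to compounds 2 hr at 37 C; luminogenic HDAC-Glo substrate then added 30 min at room temperature. Luminescence reports relative endogenous class I/II HDAC activity.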
# [4] = qHTS assay to identify small molecule HDAC inhibitors - cell viability counter screen (AID 1259365); note: series mostly up to about 92 µM; nearly all actives have a fitted effect of over 50% in size
# Method in brief: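 CellTiter-Glo luminescence (30 min, room temperature) reported viability after a 2 h compound exposure at 37 C. Cells: wild-type HCT-116, 1,500 per well, seeded the night before.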
# [5] = qHTS assay to identify small molecule agonists of the sonic hedgehog signaling (Shh) pathway - cell viability counter screen (AID 1259366); note: nearly all actives have a fitted effect of over 50% in size; note: potency is the fitted concentration of half-maximal effect
# Method in brief: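 Cytotoxicity counter screen: CellTiter-Fluor reagent added after 23 h compound exposure, then 1 h at 37C and fluorescence read. Cells were 3T3 Gli1-Luc, seeded 2,000 per well and dosed 4 h post-plating.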
# [6] = qHTS assay to identify small molecule antagonists of the sonic hedgehog signaling (Shh) pathway - cell viability counter screen (AID 1259367); note: nearly all actives have a fitted effect of over 55% in size; note: potency is the fitted concentration of half-maximal effect
# Method in brief: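 NIH/3T3-derived Gli1-Luc reporter cells (2,000 per well) rested 4 hr at 37 C, then received DMSO compounds plus conditioned medium. After 23 hr of treatment, CellTiter-Fluor was added for 1 hr at 37C and fluorescence read.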
# [7] = qHTS assay to identify small molecule agonists of the sonic hedgehog signaling (Shh) pathway (AID 1259368; calls by dose curve;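 note: NIH/3T3-derived 3T3Gli1-Luc cells carrying a stable Gli1-driven firefly luciferase reporter; series mostly up to about 92 µM; nearly all actives have a fitted effect of over 15% in size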)
# Method in brief: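 NIH/3T3-derived 3T3Gli1-Luc cells with stably integrated Gli1-driven firefly luciferase, 2,000 cells/well, compounds added after 4 hr. Incubated 24 hr at 37C, 5% CO2; luminescence read after 30 min with luciferase reagent at room temperature.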
# [8] = qHTS assay to identify small molecule antagonists of the sonic hedgehog signaling (Shh) pathway (AID 1259369; calls by dose curve; note: nearly all actives have a fitted effect of over 45% in size; note: potency is the fitted concentration of half-maximal effect)
# Method in brief: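 NIH/3T3-derived Gli1-Luc reporter cells plated 4 h, dosed with compound, then stimulated with conditioned medium for 24 h at 37 C. Firefly luciferase luminescence read after 30 min with detection reagent at room temperature.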
# [9] = target: Estrogen receptor beta (Homo sapiens) (UniProt Q92731); experiment: qHTS assay to identify small molecule agonists of the estrogen receptor beta (ER-beta) signaling pathway (AID 1259377; active = well fitted activation curve with a large enough effect in the signal ratio in the repeat runs, not every such curve was filed as active; the % refers to the signal ratio; note: potency is the fitted concentration of half-maximal effect)
# Method in brief: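 Ratiometric beta-lactamase FRET read-out came after 2 h substrate loading at room temperature. It followed 16 h compound treatment at 37C of GripTite HEK293T cells carrying a UAS-bla reporter, plated in 2% charcoal-stripped FBS medium.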
# [10] = target: Estrogen receptor beta (Homo sapiens) (UniProt Q92731); experiment: qHTS assay to identify small molecule antagonists of the estrogen receptor beta (ER-beta) signaling pathway (AID 1259378; active = well fitted inhibition curve with a large enough effect in the signal ratio in the repeat runs, not every such curve was filed as active; the % refers to the signal ratio)
# Method in brief: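 ER-beta-UAS-bla HEK293T (GripTite) cells in 2% charcoal-stripped FBS medium were preincubated 6 hr at 37C, dosed with compound, then stimulated with 1 nM E2 (final) for 16 hr; beta-lactamase reporter read by B/G FRET fluorescence after 2 hr substrate loading.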
# [11] = qHTS assay to identify small molecule agonists of the androgen receptor (AR) signaling pathway in the presence of an antagonist - cell viability counter screen (AID 1259379); note: nearly all actives have a fitted effect of over 25% in size; note: potency is the fitted concentration of half-maximal effect
# Method in brief: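 MDA-kb2 cells (MMTV-luciferase, AR/GR), 3,000/well, 5 h attachment, then 3.0 µM nilutamide (final) and compounds at 15 concentrations. Viability by CellTiter-Fluor fluorescence after 16 h at 37 °C, 0% CO2, in the reporter wells.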
# [12] = qHTS assay to identify small molecule agonists of the estrogen receptor beta (ER-beta) signaling pathway - cell viability counter screen (AID 1259380); note: nearly all actives have a fitted effect of over 30% in size; note: potency is the fitted concentration of half-maximal effect
# Method in brief: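 ER-beta-UAS-bla HEK293T cells in medium with 2% charcoal-stripped FBS, pre-incubated 6 hr, then treated 16 hr at 37C. Cytotoxicity read in the same wells by CellTiter-Glo luminescence after 30 min at room temperature.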
# [13] = qHTS assay to identify small molecule antagonists of the estrogen receptor beta (ER-beta) signaling pathway - cell viability counter screen (AID 1259382); note: series mostly up to about 92 µM; nearly all actives have a fitted effect of over 55% in size
# Method in brief: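 ER-beta-UAS-bla HEK293T cells in 2% charcoal-stripped FBS medium, treated with compound plus 1 nM 17-beta-estradiol for 16 h at 37C. Viability read by CellTiter-Glo luminescence after 30 min at room temperature in the same wells.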
# [14] = target: Estrogen receptor (Homo sapiens) (UniProt P03372); experiment: qHTS assay to identify small molecule agonists of the estrogen receptor alpha (ER-alpha) signaling pathway in the presence of an antagonist (AID 1259383; calls by dose curve; note: top concentration of the series differs between compounds; nearly all actives have a fitted effect of over 15% in size)
# Method in brief: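 VM7Luc4E2 cells express endogenous full-length ER-alpha with an ERE-luciferase reporter and were hormone-deprived for 5 days. Compounds at 15 concentrations were added with 10.0nM ICI-182,780 for 22hr at 37C. Luminescence was read with ONE-Glo.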
# [15] = qHTS assay to identify small molecule agonists or antagonists of the thyroid stimulating hormone receptor (TSHR) signaling pathway - wild type cell line counter screen (AID 1259384; calls by dose curve)
# Method in brief: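 Wild-type HEK293 cells were plated 18 h at 37 C/5% CO2, pin-dosed with compound plus Ro20-1724 medium, held 30 min at room temperature, then given cAMP-d2 and anti-cAMP-cryptate; fluorescence was read after 1 h. Fifteen concentrations, triplicate.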
# [16] = qHTS assay to identify small molecule antagonists of the androgen receptor (AR) signaling pathway using the MDA cell line in the presence of 0.5 nM R1881 - cell viability counter screen (AID 1259242); note: nearly all actives have a fitted effect of over 45% in size
# Method in brief: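 MDA-kb2 cells (MMTV-luciferase, AR/GR responsive) were treated with compounds plus 0.5 nM R1881 (final) for 16 hr at 37C, 0% CO2. Viability was then read in the same wells as live-cell protease fluorescence (CellTiter-Fluor, 30 min).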
# [17] = qHTS assay to identify small molecule phospholipidosis (PLD) inducers (AID 1259344; active = well fitted curve in the direction sought with a large enough effect; an effect the other way counts as inactive or inconclusive)
# Method in brief: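 HepG2 cells on collagen I, attached 4 h at 37 C, were co-treated with compound and LipidTOX Red dye for 24 h at 37 C, then fixed with paraformaldehyde plus Hoechst 33342 and imaged by high-content microscopy for phospholipid accumulation.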
# [18] = qHTS assay to identify small molecule antagonists of the estrogen receptor alpha (ER-alpha) signaling pathway using the BG1 cell line in the presence of 0.1 nM 17-beta-estradiol - cell viability counter screen (AID 1259241); note: nearly all actives have a fitted effect of over 40% in size
# Method in brief: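 Cytotoxicity counter-screen: live-cell protease activity measured by fluorescence (30 min reagent step) in the same wells. Cells were VM7Luc4E2 with endogenous ER-alpha and ERE-driven luciferase, treated 22 hr at 37C alongside 0.1 nM 17beta-estradiol final.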
# [19] = target: Androgen receptor (Homo sapiens) (UniProt P10275); experiment: qHTS assay to identify small molecule antagonists of the androgen receptor (AR) signaling pathway using the MDA cell line in the presence of 0.5 nM R1881 (AID 1259243); note: potency is the fitted concentration of half-maximal effect; nearly all actives have a fitted effect of over 50% in size
# Method in brief: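 MDA-kb2 cells (MMTV-luciferase, responsive to AR and GR) at 3,000/well, rested 5 h at 37C, 0% CO2, then given compounds plus 0.5 nM R1881 (final) for 16 hr. Luciferase read with ONE-Glo after 30 min at room temperature.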
# [20] = target: Androgen receptor (Homo sapiens) (UniProt P10275); experiment: qHTS assay to identify small molecule agonists of the androgen receptor (AR) signaling pathway in the presence of an antagonist (AID 1259381; calls by dose curve; note: nearly all actives have a fitted effect of over 15% in size)
# Method in brief: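 MDA-kb2 cells carrying MMTV-luciferase (AR/GR responsive), 3,000 cells/well, co-treated with 3.0 uM nilutamide final. Compounds at 15 concentrations, 16 hr at 37C without CO2. Luciferase luminescence read after 30 min with ONE-Glo.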
# Chain of Estrogen receptor beta (Homo sapiens) (Q92731 whole entry, looked up): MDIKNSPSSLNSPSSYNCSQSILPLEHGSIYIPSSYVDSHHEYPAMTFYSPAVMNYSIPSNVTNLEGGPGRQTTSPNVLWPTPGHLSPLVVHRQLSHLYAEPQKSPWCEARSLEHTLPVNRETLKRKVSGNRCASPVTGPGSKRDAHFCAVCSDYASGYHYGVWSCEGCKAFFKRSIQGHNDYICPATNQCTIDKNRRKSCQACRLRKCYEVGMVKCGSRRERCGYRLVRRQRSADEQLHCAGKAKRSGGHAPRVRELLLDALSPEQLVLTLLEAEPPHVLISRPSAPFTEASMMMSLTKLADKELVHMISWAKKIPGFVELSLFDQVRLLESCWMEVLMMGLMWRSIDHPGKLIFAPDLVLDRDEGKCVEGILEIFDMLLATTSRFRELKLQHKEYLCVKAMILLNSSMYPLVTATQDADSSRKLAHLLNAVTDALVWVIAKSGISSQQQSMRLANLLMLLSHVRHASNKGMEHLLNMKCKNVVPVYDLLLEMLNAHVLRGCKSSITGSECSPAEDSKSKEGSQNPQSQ
# Chain of Estrogen receptor (Homo sapiens) (P03372 whole entry, looked up): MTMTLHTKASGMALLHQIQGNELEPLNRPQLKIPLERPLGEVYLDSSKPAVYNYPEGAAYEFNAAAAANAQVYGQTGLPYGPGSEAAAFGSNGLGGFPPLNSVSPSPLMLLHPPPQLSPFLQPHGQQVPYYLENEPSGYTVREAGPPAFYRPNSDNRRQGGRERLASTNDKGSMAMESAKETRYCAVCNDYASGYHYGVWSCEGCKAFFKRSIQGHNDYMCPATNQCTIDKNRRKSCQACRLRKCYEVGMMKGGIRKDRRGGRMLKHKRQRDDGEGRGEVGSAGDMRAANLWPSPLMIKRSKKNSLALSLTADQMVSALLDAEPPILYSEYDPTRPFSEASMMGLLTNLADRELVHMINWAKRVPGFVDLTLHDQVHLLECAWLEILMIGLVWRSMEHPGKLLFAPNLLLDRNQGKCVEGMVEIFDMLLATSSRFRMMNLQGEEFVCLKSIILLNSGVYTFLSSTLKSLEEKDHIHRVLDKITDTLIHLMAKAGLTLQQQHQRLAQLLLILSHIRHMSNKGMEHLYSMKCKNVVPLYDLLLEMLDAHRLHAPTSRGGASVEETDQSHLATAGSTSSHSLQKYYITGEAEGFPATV
# Chain of Androgen receptor (Homo sapiens) (P10275 whole entry, looked up): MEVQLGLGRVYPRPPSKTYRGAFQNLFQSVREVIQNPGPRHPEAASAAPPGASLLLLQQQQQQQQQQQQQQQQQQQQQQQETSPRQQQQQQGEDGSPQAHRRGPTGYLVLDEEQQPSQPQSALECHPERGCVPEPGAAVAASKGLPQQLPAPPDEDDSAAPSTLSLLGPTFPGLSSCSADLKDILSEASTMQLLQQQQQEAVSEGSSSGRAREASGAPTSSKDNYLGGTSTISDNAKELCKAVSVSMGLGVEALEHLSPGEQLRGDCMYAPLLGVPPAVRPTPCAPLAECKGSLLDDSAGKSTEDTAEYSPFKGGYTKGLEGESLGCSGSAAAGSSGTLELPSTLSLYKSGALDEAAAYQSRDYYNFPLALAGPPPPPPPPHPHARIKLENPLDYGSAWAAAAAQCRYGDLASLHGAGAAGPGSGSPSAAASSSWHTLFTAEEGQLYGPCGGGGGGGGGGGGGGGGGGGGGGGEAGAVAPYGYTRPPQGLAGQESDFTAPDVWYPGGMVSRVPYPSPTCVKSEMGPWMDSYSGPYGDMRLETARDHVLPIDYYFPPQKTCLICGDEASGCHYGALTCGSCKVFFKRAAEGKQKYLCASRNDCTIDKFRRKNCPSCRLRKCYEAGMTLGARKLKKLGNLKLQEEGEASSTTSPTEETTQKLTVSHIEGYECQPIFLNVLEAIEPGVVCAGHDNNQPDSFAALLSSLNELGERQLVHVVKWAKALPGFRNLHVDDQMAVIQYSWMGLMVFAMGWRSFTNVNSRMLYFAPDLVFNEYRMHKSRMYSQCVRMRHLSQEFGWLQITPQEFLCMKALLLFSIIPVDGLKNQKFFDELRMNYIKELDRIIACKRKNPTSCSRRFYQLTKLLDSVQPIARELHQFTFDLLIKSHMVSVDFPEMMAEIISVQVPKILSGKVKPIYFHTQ
SMILES,Potency [1],Potency [2],Potency [3],outcome [4],Potency [5],Potency [6],Potency [7],Potency [8],Potency [9],Potency [10],Potency [11],Potency [12],Potency [13],Potency [14],outcome [15],Potency [16],outcome [17],Potency [18],Potency [19],Potency [20]
Cc1ccccc1[N+](=O)[O-],inactive,inactive,inactive,inactive,inactive,inactive,inactive,inactive,inactive,inactive,inactive,inactive,inactive,inactive,inactive,–,–,–,–,–
CC(C)(c1cc(Cl)c(O)c(Cl)c1)c1cc(Cl)c(O)c(Cl)c1,inactive,–,inactive,inactive,inactive,–,inactive,30.6 µM (active) and 34.4 µM (active),–,–,inactive,–,inactive,–,–,inactive,–,–,–,–
C1=Cc2cccc3cccc1c23,inactive,–,inactive,inactive,inactive,–,inactive,inactive,–,–,inactive,inactive,inactive,–,–,inactive,–,–,–,–
Nc1ccc(Cl)c(Cl)c1,inactive,–,inactive,inactive,inactive,inactive,inactive,inactive,inactive,inactive,inactive,inactive,inactive,–,inactive,inactive,–,–,–,–
C[C@]12CCC(=O)C[C@@H]1CC[C@@H]1[C@@H]2CC[C@]2(C)[C@@H](O)CC[C@@H]12,inactive,–,inactive,inactive,inactive,inactive,inactive,17 µM (active) and 13.7 µM (active),853 nM (active) and 546 nM (active),–,67.8 µM (active) and inactive,–,–,–,–,–,inactive,–,–,–
CC(C)N(C(=O)SCC(Cl)=C(Cl)Cl)C(C)C,inactive,–,inactive,inactive,inactive,inactive,inactive,inactive,inactive,inactive,inactive,inactive,inactive,–,–,–,–,–,–,–
CCN(N=O)C(N)=O,inactive,inactive,inactive,inactive,inactive,inactive,inactive,inactive,inactive,inactive,inactive,inactive,inactive,inactive,inactive,inactive,–,–,–,–
CCC(C)c1cc([N+](=O)[O-])cc([N+](=O)[O-])c1O (centres undefined),inactive,inactive and 17.2 µM (active),inactive,inactive,inactive and 43.3 µM (active),inactive and 24.3 µM (active),inactive,inactive and 12.2 µM (active),inactive,inactive,inactive and 21.7 µM (active),inactive,inactive,inactive,inactive,–,–,–,–,–
CC(C)(C)c1ccccc1O,–,–,inactive,inactive,inactive,–,inactive,inactive,inactive,inactive,inactive,–,inactive,–,–,–,–,inactive,–,–
S=C1NCCN1,inactive,–,inactive,inactive,inactive,inactive,inactive,inactive,–,–,inactive,–,inactive,–,inactive,inactive,–,–,–,–
N[C@@H](Cc1ccc(N(CCCl)CCCl)cc1)C(=O)O,inactive,–,inactive,inactive,inactive,–,inactive,inactive,inactive,inactive,inactive,–,inactive,–,inactive,inactive,inactive,–,–,–
CCCCCCCCCCCOC(=O)c1ccccc1C(=O)OCCCCCCCCCCC,inactive,inactive,inactive,inactive,inactive,inactive,inactive,inactive,inactive,inactive,inactive,–,inactive,inactive,inactive,inactive,–,–,–,–
CCCCCCOC(=O)c1ccccc1C(=O)OCCCCCC,inactive,inactive,49.5 µM (active) and inactive,inactive,inactive,inactive,inactive,inactive,–,–,inactive,inactive,inactive,inactive,inactive,inactive,–,–,–,–
Oc1ccc(-c2ccccc2)cc1,inactive,inactive,inactive,inactive,–,–,inactive,inactive,–,–,inactive,–,inactive,inactive,inactive,inactive,–,–,–,–
CC(C)(OOC(C)(C)c1ccccc1)c1ccccc1,inactive,–,inactive,inactive,inactive,inactive,inactive,inactive,inactive,–,inactive,inactive,inactive,–,inactive,–,–,–,24 µM (active),inactive
CCCCC(CC)COC(=O)Cl (centres undefined),inactive and 38.9 µM (active),inactive,inactive,inactive,inactive,inactive,inactive,inactive,inactive,inactive,inactive,inactive,inactive,inactive,inactive,–,–,–,–,–
Oc1cc(Cl)ccc1Cl,inactive,–,inactive,inactive,inactive,inactive,inactive,inactive,–,–,inactive,–,inactive,–,–,–,–,–,–,–
CCCCOCCOP(=O)(OCCOCCCC)OCCOCCCC,inactive,inactive,inactive,inactive,inactive,–,inactive,–,inactive,inactive,inactive,24.4 µM (active),–,inactive,–,inactive,–,–,–,–
ClC1C(Cl)C(Cl)C(Cl)C(Cl)C1Cl (centres undefined),inactive,–,inactive,inactive,inactive,inactive,inactive,inactive,–,inactive,inactive,inactive and 27.3 µM (active) and 54.5 µM (active),inactive,–,inactive,inactive,inactive,–,–,–

# Reference: PubChem BioAssay (Tox21)
